Results with a measured potency or affinity are listed apart.
Tests used:
Staphylococcus aureus = details: Concentration 32 ug.mL-1;; ASSAY_TEST Inhibition of Bacterial Growth; detection method Absorption (OD600); MEDIA CAMHB; plate type 384well; NBS; CORNING #3640; time 18 hr
Escherichia coli = details: Concentration 32 ug.mL-1;; ASSAY_TEST Inhibition of Bacterial Growth; detection method Absorption (OD600); MEDIA CAMHB; plate type 384well; NBS; CORNING #3640; time 18 hr

CCOC(=O)c1ccccc1NC(=O)CSc1nnc2ccc(C(=O)Nc3cccc(F)c3)cn12
Inhibition (Staphylococcus aureus): 9.51% | Inhibition (Escherichia coli): -2.64%

CC(C)Cn1c(=O)c2sccc2n2c(=O)n(CC(N)=O)nc12
Inhibition (Staphylococcus aureus): -15.52% | Inhibition (Escherichia coli): -14.55%

N#Cc1cccc(NC(=O)Cn2nc3c4cc(-c5ccc(Cl)cc5)nn4ccn3c2=O)c1
Inhibition (Staphylococcus aureus): 2.28% | Inhibition (Escherichia coli): -5.31%

O=c1n(Cc2cccc(C(F)(F)F)c2)nc2ccc(S(=O)(=O)N3CCCC3)cn12
Inhibition (Staphylococcus aureus): 14.07% | Inhibition (Escherichia coli): -1.1%

CCc1ccc(NC(=O)Cn2nc3c(=O)n(-c4ccc(Br)cc4)ccn3c2=O)cc1
Inhibition (Staphylococcus aureus): -5.7% | Inhibition (Escherichia coli): -7.12%

O=c1n(Cc2cccc(C(F)(F)F)c2)nc2ccc(S(=O)(=O)N3CCCCC3)cn12
Inhibition (Staphylococcus aureus): 14.29% | Inhibition (Escherichia coli): 0.28%

COc1ccc(NC(=O)Cn2nc3c(Oc4ccc(C)cc4)nccn3c2=O)cc1Cl
Inhibition (Staphylococcus aureus): -1.59% | Inhibition (Escherichia coli): -3.22%

COC(=O)c1ccccc1NC(=O)CSc1nc2ccccc2n2c(C(C)C)nnc12
Inhibition (Staphylococcus aureus): 10.06% | Inhibition (Escherichia coli): -3.26%

COc1ccccc1N1CCN(C(=O)Cn2nc3ccc(-c4ccccc4)nn3c2=O)CC1
Inhibition (Staphylococcus aureus): -11.69% | Inhibition (Escherichia coli): -1.16%

Cc1cccc(N(Cc2cccc(Cl)c2)S(=O)(=O)c2cccn3c(C)nnc23)c1
Inhibition (Staphylococcus aureus): 2.81% | Inhibition (Escherichia coli): -5.89%

Cc1ccc(Oc2nccn3c(=O)n(CC(=O)NCc4cccs4)nc23)cc1
Inhibition (Staphylococcus aureus): 11.07% | Inhibition (Escherichia coli): 1.37%

Cc1cc2nn(CC(=O)Nc3ccc(F)cc3F)c(=O)n2c(Nc2ccc(C)c(F)c2)n1
Inhibition (Staphylococcus aureus): 8.31% | Inhibition (Escherichia coli): -0.48%

CC(C)NC(=O)CSc1nnc2c(=O)n(-c3ccccc3)ccn12
Inhibition (Staphylococcus aureus): -3.39% | Inhibition (Escherichia coli): 1.35%

COc1cccc(-n2ccn3c(SCC(=O)c4c[nH]c5ccc(OC)cc45)nnc3c2=O)c1
Inhibition (Staphylococcus aureus): 11.97% | Inhibition (Escherichia coli): -2.96%

Cc1cc(C)c(NC(=O)Cn2nc3c(N4CCCC(C)C4)nccn3c2=O)c(C)c1 (stereo not given)
Inhibition (Staphylococcus aureus): -1.28% | Inhibition (Escherichia coli): -2.83%

O=C(CSc1nnc2c(=O)n(-c3ccccc3)ccn12)Nc1ccc(F)cc1
Inhibition (Staphylococcus aureus): 5.78% | Inhibition (Escherichia coli): -2.43%

O=C(Cn1nc2c3c4c(sc3ncn2c1=O)CCCC4)NCCc1ccc(Cl)cc1
Inhibition (Staphylococcus aureus): 7.1% | Inhibition (Escherichia coli): 2.28%

O=C(Cn1nc2c3sccc3ncn2c1=O)Nc1ccc2c(c1)OCO2
Inhibition (Staphylococcus aureus): -1.71% | Inhibition (Escherichia coli): -14.29%

Cc1ccc(-c2cc3c4nnc(CCC(=O)N5CCN(c6ccccc6F)CC5)n4ccn3n2)cc1C
Inhibition (Staphylococcus aureus): -1.08% | Inhibition (Escherichia coli): -5.39%

Cc1cc(C)cc(Nc2nc(C)cc3nn(CC(=O)Nc4cc(F)cc(F)c4)c(=O)n23)c1
Inhibition (Staphylococcus aureus): 7.68% | Inhibition (Escherichia coli): -2.61%

Cc1ccc(C)c(NC(=O)Cn2nc3ccc(-c4ccccc4)nn3c2=O)c1
Inhibition (Staphylococcus aureus): -0.8% | Inhibition (Escherichia coli): -9.05%

COc1ccc(OC)c(NC(=O)Cn2nc3c4cc(-c5ccc(F)cc5)nn4ccn3c2=O)c1
Inhibition (Staphylococcus aureus): 7.29% | Inhibition (Escherichia coli): -2.37%

COc1cccc(CN(c2ccc(F)c(F)c2)S(=O)(=O)c2ccc3nnc(C)n3c2)c1
Inhibition (Staphylococcus aureus): 7.3% | Inhibition (Escherichia coli): -2.88%

CC(C)CCn1c(=O)c2ccc(C(=O)NC3CCCC3)cc2n2c(=S)[nH]nc12
Inhibition (Staphylococcus aureus): -2% | Inhibition (Escherichia coli): -7.9%

Cc1cc(C)c(NC(=O)Cn2nc3ccc(Sc4cccc(F)c4)nn3c2=O)c(C)c1
Inhibition (Staphylococcus aureus): 3.74% | Inhibition (Escherichia coli): -5.92%

Cc1cccc(NC(=O)Cn2nc3ccc(-c4ccc(C)c(C)c4)nn3c2=O)c1
Inhibition (Staphylococcus aureus): -13.22% | Inhibition (Escherichia coli): -14.87%

COc1ccc(CNC(=O)Cn2nc3c4cc(-c5ccc(OC)cc5)nn4ccn3c2=O)cc1
Inhibition (Staphylococcus aureus): -1.74% | Inhibition (Escherichia coli): -1.87%

COc1cccc(Sc2nc3ccccc3n3c(=O)n(CC(=O)Nc4ccc(Cl)cc4)nc23)c1
Inhibition (Staphylococcus aureus): 1.75% | Inhibition (Escherichia coli): -3.52%

Cc1ccc(Oc2nccn3c(=O)n(CC(=O)Nc4cccc(Cl)c4)nc23)cc1
Inhibition (Staphylococcus aureus): -3.9% | Inhibition (Escherichia coli): -9.06%

CCOc1ccccc1NC(=O)Cn1nc2c(SC3CCCCC3)nccn2c1=O
Inhibition (Staphylococcus aureus): 3% | Inhibition (Escherichia coli): -8.56%

CCc1nnc2c(=O)n(CC(=O)Nc3ccc(C(C)C)cc3)c3ccccc3n12
Inhibition (Staphylococcus aureus): 12.36% | Inhibition (Escherichia coli): 0.11%

Cc1nnc2ccc(S(=O)(=O)N(Cc3cccc(F)c3)c3cc(F)cc(F)c3)cn12
Inhibition (Staphylococcus aureus): 9.82% | Inhibition (Escherichia coli): -6.06%

CC(C)c1nnc2c(=O)n(CC(=O)Nc3cccc(Br)c3)c3ccccc3n12
Inhibition (Staphylococcus aureus): 13.16% | Inhibition (Escherichia coli): -0.75%

COc1ccc(Cl)cc1NC(=O)Cn1nc2c3cc(-c4ccc(C)cc4)nn3ccn2c1=O
Inhibition (Staphylococcus aureus): 13.21% | Inhibition (Escherichia coli): 3.02%

COc1cccc(C(=O)CSc2nnc3c(=O)n(-c4ccc(F)cc4)ccn23)c1
Inhibition (Staphylococcus aureus): 4.06% | Inhibition (Escherichia coli): 2.2%

Reference: ChEMBL document CHEMBL4513146, “CO-ADD screening of Karazin Kharkiv National University (Ukraine) compounds”
